Results published in PubChem BioAssay AID1845 (The Scripps Research Institute Molecular Screening Center, 2009).
Hit rate of the full screen: of about 290,000 compounds, about 490 (0.17%) were called active. What follows is part of a selection rich in actives, with near analogues and random picks from the rest. Unmarked numbers belong to inactive results. No stated cut-off is given here; in the data, active means inhibition above about 37%; inactive means the rest.

Test: compounds displacing fluorescent DNA intercalator, primary screen, artefact control for HCV NS3 helicase inhibitor project, biochemical, FID fluorescence (AID 1845);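 further: 0% = vehicle and 100% = reference compound; higher means more ethidium bromide displaced from hairpin DNA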
Settings: DNA fluorescent intercalator displacement, at 7.9 µM, active compounds read high

SMILES | inhibition
Cc1nc2ccc(N3CCN(C)CC3)cc2nc1C | 7.94%
CCOC(=O)C1(Cc2ccc(Cl)cc2)CCN(C(C)CCn2cccn2)CC1 (stereo not given) | 37.1% (active)
COc1cccc(-c2nc3ccc(N4CCN(C)CC4)cc3[nH]2)c1 | 40.7% (active)
Cn1c(O)c(C(=Nc2ccc(F)cc2)c2ccccc2)c(=O)n(C)c1=O | 1.2%
Cn1c(C(=O)N2CCC(C(=O)N3CCC4(CC3)OCCO4)CC2)cc2sccc21 | -30.4%
CCOC(=O)C1(CCc2ccccc2)CCN(Cc2ccco2)CC1 | 5.09%
O=C(C1CC(=O)N(C2CCCC2)C1)N1CCC2(CC1)OCCO2 (stereo not given) | -1.99%
c1ccc(C2NCc3ccccc3-n3cccc32)cc1 (stereo not given) | 9.21%
O=C(Cc1ccc(Cl)cc1)NCCN1CCN(C(=O)Cc2ccc(Cl)cc2)CC1 | -26%
CN1CCN(c2cc(N3CCNCC3)ccc2[N+](=O)[O-])CC1 | 14.7%
